Measurements taken from the supplement of paper PMC13380429.

Test system: Vero E6 infected with SARS-CoV-2
Assay: inhibition of SARS-CoV-2 cytopathic effect; higher = more antiviral protection, active = above 15
Details: 48 h

Measured: inhibition of SARS-CoV-2 cytopathic effect

CC1(C)S[C@@H]2[C@H](NC(=O)[C@H](N)c3ccccc3)C(=O)N2[C@H]1C(=O)O [ampicillin]
inactive: 1 nM 0.57% | 8.33 nM 1.76% | 100 nM -0.8% | 833.33 nM -1.53% | 10000 nM 0.38%

COc1ccc(CNC(=O)c2sc3nc(C)cc(C)c3c2N)cc1
inactive: 1 nM 1.68% | 8.33 nM 2.93% | 100 nM 2.17% | 833.33 nM 2.96% | 10000 nM 2.28%

CC[C@H]1OC(=O)[C@H](C)[C@@H](O[C@H]2C[C@@](C)(OC)[C@@H](O)[C@H](C)O2)[C@H](C)[C@@H](O[C@@H]2O[C@H](C)C[C@H](N(C)C)[C@H]2O)[C@](C)(OC)C[C@@H](C)C(=O)[C@H](C)[C@@H](O)[C@]1(C)O [clarithromycin]
inactive: 1 nM -4.37% | 8.33 nM -0.55% | 100 nM 2.36% | 833.33 nM 1.42% | 10000 nM -3%

CC(NCCc1ccc(O)cc1)C(O)c1ccc(O)cc1 (stereo not given) [ritodrine]
inactive: 1 nM 0.34% | 8.33 nM -0.09% | 100 nM 1.29% | 833.33 nM -2.19% | 10000 nM -1.02%

O=C(NS(=O)(=O)c1ccc(Br)s1)c1ccc(Cl)cc1Cl [tasisulam]
inactive: 1 nM -0.54% | 8.33 nM 5.25% | 100 nM 0.94% | 833.33 nM -0.93% | 10000 nM 4.37%

CCCCOc1ccc(OCCCN2CCOCC2)cc1 [pramoxine]
inactive: 1 nM -3.87% | 8.33 nM -1.02% | 100 nM -1.18% | 833.33 nM -1.83% | 10000 nM 0.79%

CCOc1ccc2nc3cc(N)ccc3c(N)c2c1 [ethacridine-lactate-monohydrate]
inactive: 1 nM -0.84% | 8.33 nM 0.62% | 100 nM 0.77% | 833.33 nM -1.28% | 10000 nM 0.22%

CCOC(=O)/C=C(C)/C=C/C=C(C)/C=C/c1c(C)cc(OC)c(C)c1C [etretinate]
inactive: 1 nM -2.16% | 8.33 nM 0.11% | 100 nM 0.84% | 833.33 nM 2.68% | 10000 nM 3.85%

COc1ccc(C(C)=O)c(O)c1 [paeonol]
inactive: 1 nM 1.08% | 8.33 nM 1.99% | 100 nM 2.76% | 833.33 nM 0.69% | 10000 nM -4.98%

C[C@H](Oc1ccc(S(C)(=O)=O)cc1C(=O)N1CCN(c2ncc(C(F)(F)F)cc2F)CC1)C(F)(F)F [bitopertin]
inactive: 1 nM 1.07% | 8.33 nM 0.78% | 100 nM 1.93% | 833.33 nM 0.34% | 10000 nM -3.97%

CSc1ccccc1OCC(O)CNC(C)C (stereo not given) [tiprenolol]
inactive: 1 nM -1.52% | 8.33 nM 2.58% | 100 nM -1.94% | 833.33 nM 0.37% | 10000 nM 3.9%

COc1ccc(-c2oc3cc(OC)ccc3c2C(=O)c2ccc(C#N)cc2)cc1
inactive: 1 nM -2.41% | 8.33 nM -2.08% | 100 nM -3.03% | 833.33 nM -3.9% | 10000 nM 1.7%

O=C(O)C1=CCCN(CCON=C(c2ccccc2)c2ccccc2)C1
inactive: 1 nM -1.65% | 8.33 nM 0.36% | 100 nM 0.96% | 833.33 nM 0.86% | 10000 nM 2.06%

Cc1c(N)c(=O)n(-c2ccccc2)n1C [ampyrone]
inactive: 1 nM -3.22% | 8.33 nM -2.95% | 100 nM -3.07% | 833.33 nM -2.31% | 10000 nM -1.12%

CC(C)C(=O)SCCCCC[C@H](NC(=O)OC(C)(C)C)C(=O)NC12CC3CC(CC(C3)C1)C2
inactive: 1 nM -5.42% | 8.33 nM -0.36% | 100 nM -0.22% | 833.33 nM 2.47% | 10000 nM -6.65%

Cc1cc2ncc(C(=O)NCC(C)(C)NCC(=O)N3CCC[C@H]3C#N)cn2n1 [anagliptin]
inactive: 1 nM -0.17% | 8.33 nM -0.56% | 100 nM -0.23% | 833.33 nM 0.84% | 10000 nM 0.07%

CCOC(=O)Nc1ccc2c(c1)N(C(=O)CCN1CCOCC1)c1ccccc1S2 [moracizine]
inactive: 1 nM 0.84% | 8.33 nM 3.43% | 100 nM -0.23% | 833.33 nM 2.61% | 10000 nM 5.32%

O=S(=O)(O)c1cc(O)ccc1O [etamsylate]
inactive: 1 nM 0.18% | 8.33 nM -1.16% | 100 nM -0.81% | 833.33 nM 0.23% | 10000 nM 1.8%

CCN(CC)CCOCCOC(=O)C(CC)(CC)c1ccccc1 [oxelaidin]
inactive: 1 nM -3.54% | 8.33 nM 0.15% | 100 nM 0.38% | 833.33 nM -0.56% | 10000 nM 0.38%

O=c1cc(-c2cccc3c2Sc2ccccc2S3)oc(N2CCOCC2)c1
inactive: 1 nM 2.07% | 8.33 nM -2.3% | 100 nM -0.67% | 833.33 nM 3.55% | 10000 nM -1.33%
